Assay results taken from PubChem BioAssay AID926 (National Center for Advancing Translational Sciences (NCATS), 2007).
Screen size: about 73,000 compounds; about 350 (0.48%) were called active. Not shown: some 17% with an inconclusive outcome. Calls come from the whole dose curve; as a rule, active = well fitted activation curve with a large enough effect in the main read-out, with a control signal flat (not every such curve was filed as active); inconclusive = small, poorly fitted or top-dose-only effect, or a change in a side signal; inactive = no such curve, though single readings can be large or run the other way; reference of the percent scale not stated here. Only a selection was taken, and actives are over-represented in it overall.

What was measured:
[1] = qHTS Assay for Agonists of the Thyroid Stimulating Hormone Receptor; settings: HEK293-CNG-TSHR cells, membrane potential dye, cAMP; measured here: parental cells max response
Excerpt: (§1) NIH Chemical Genomics Center [NCGC]
(§2) NIH Molecular Libraries Screening Centers Network [MLSCN]
(§3) PI Name: Dr. Marvin Gershengorn, NIH
(§4) Thyroid Stimulating Hormone Receptor
(§5) TSH is an alpha/beta heterodimeric glycoprotein hormone secreted from the anterior pituitary gland which belongs to the glycoprotein hormone family. The actions of TSH are mediated by a seven-transmembrane receptor, which upon TSH binding couples preferentially to the G-alpha (s) protein (Gs), resulting in activation of adenylate cyclase and increase in cyclic adenosine 3', 5' monophosphate (cAMP). The TSH receptor (THSR) is mainly expressed in thyroid follicular cells and regulates their growth and function. Recombinant TSH is used to activate TSHR in patients with thyroid cancer receiving thyroid hormone suppression therapy and to screen for residual tumor after surgery, but it is expensive and must be administered intramuscularly. An orally active small molecule TSHR agonist would serve as an invaluable research tool for studying TSHR pharmacology and physiology, and would have multiple advantages in therapeutic settings. However, no selective small molecule agonist of the TSH receptor exists, and no small molecule screen for TSHR agonists has ever been reported.
(§6) This cell based assay utilized a cyclic nucleotide gated ion channel (CNG) as a biosensor for cAMP induction by potential TSHR agonists.
(§7) HEK 293 cells stably expressing the TSHR as well as a modified CNG were purchased from BD biosciences. Stimulation of cAMP production causes the CNG to open and subsequent membrane depolarization to occur. A fluorescent membrane potential dye (BD biosciences) was utilized to detect cAMP stimulation in TSHR cells.
(§8) The cells were maintained in DMEM medium (Invitrogen) containing 10 % FBS (Hyclone), 100 units/ml Penicillin, 100 ug/ml Streptomycin (Invitrogen), and 250 ug/ml Geneticin (Invitrogen) and 1 ug/ml Puromycin (Invitrogen) at 37C in 5% CO2. HEK 293 cells expressing CNG but without TSHR (parental cells) were used in concert to control for compounds signaling through endogenous receptors and targets of HEK 293 cells.
(§9) NCGC Assay Protocol Summary:
(§10) High Throughput Screening. Freshly passaged cells (TSHR or parental) were dispensed into 1536-well assay plates at 4 ul/well in DMEM containing phenol red (Invitrogen), 10% FCS (Hyclone), and 100 units/ml Penicillin, 100 ug/ml Streptomycin (Invitrogen) and incubated at 37 C with 5% CO2 for 20 to 36 hrs before the robotic screening. The screen was initiated by addition of 4 ul/well membrane potential dye containing 100 uM RO 20-1724 (Sigma Aldrich), followed by 60 min incubation at room temperature to allow for dye equilibration across the cell membrane. 23 nl/well compound or control was then added to the assay plates, which were incubated for additional 30 min before reading a Envision fluorescence plate reader (Perkin Elmer) in bottom-read mode for fluorescence intensity (emission at 590 nm).
(§11) Keywords: Thyroid-stimulating hormone TSH, TSHR, TSHR agonist, quantitative high throughput screening, qHTS, HTS, probe identification, CNG, cAMP, cyclic nucleotide gated ion channel PubChem

[2] = target: Thyrotropin receptor (Homo sapiens) (UniProt P16473); test: as above; settings: HEK293-CNG-TSHR cells (CNG channel as cAMP sensor), membrane potential dye, cAMP; series mostly up to 57.1 µM
Excerpt: as §1, §2, §3, §4, §5, §6, §7, §8, §9, §10, §11
Potency is the fitted concentration of half-maximal effect.

Thyrotropin receptor (Homo sapiens), sequence (P16473 whole entry, looked up): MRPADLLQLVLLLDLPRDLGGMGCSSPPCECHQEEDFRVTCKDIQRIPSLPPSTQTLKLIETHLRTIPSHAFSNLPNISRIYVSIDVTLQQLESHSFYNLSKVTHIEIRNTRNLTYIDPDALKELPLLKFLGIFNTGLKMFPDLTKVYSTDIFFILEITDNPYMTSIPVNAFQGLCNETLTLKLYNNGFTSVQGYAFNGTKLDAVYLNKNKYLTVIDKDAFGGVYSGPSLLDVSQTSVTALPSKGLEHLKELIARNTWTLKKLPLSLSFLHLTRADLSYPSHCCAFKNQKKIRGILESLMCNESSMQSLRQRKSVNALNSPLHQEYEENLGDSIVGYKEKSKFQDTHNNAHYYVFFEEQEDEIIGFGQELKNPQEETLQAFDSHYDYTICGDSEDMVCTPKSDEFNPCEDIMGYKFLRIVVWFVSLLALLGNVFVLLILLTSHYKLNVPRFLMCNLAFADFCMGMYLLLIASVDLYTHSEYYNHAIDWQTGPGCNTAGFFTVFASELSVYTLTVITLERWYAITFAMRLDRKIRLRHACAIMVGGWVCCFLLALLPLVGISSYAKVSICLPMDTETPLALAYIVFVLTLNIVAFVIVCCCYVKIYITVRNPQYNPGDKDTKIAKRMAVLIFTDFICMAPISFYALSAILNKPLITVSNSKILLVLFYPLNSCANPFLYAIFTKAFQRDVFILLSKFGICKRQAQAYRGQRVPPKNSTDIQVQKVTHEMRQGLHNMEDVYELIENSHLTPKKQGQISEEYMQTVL

| Structure (SMILES) | activation [1] [%] | activation [2] | Potency [2] |
| --- | --- | --- | --- |
| CCC1C(C#N)=C(SC)NC2=C1C(=O)CC(C)(C)C2 (stereo not drawn) | 9.37 | 4.61% [at 11.4 µM] (inactive) |  |
| CC(C)c1ccc2c([Si](C)(C)C)c3c(nc2c1)-c1cccc(=O)n1C3 | 2.88 |  | inactive |
| O=C(C1CCN(CC2CCCCC2)CC1)N1CCCC1 | 16.6 |  | inactive |
| Nc1ccccc1N | -14.7 |  | inactive |
| CC(C)(C)c1ccc(NC(=O)NCc2ccco2)cc1 | 3.69 |  | 3.98 µM (active) |
| Cc1ccccc1NC(=O)NCc1ccco1 | 1.97 |  | inactive |
| CCCCCCN(C(=O)CCCCCN1C(=O)NC(c2ccc(C(F)(F)F)cc2)C(C(=O)OCc2ccccc2)=C1C)C(C(=O)NCCCC)c1ccc(OCC(=O)OC)c(C(=O)OC)c1 (stereo not drawn) | 18.9 |  | inactive |
| COc1cccc(N2CCN(C3CC(=O)N(c4ccc(Cl)cc4)C3=O)CC2)c1 (stereo not drawn) | -14.4 | -19.1% [at 11.4 µM] (inactive) |  |
| COc1ccccc1CN1CC2(CCN(S(=O)(=O)c3ccccc3)CC2)C1 | 7.71 |  | inactive |
| C[C@@H]1/C=C\CC(=O)OC[C@H]2O[C@@H](C=C[C@@H]2O)[C@H](C)/C=C\CC(=O)OC[C@H]2O[C@H]1C=C[C@@H]2O | -6.65 | -3.42% [at 11.4 µM] (inactive) |  |
| Cc1c2c(nc3ccccc13)-c1cccc(=O)n1C2 | -3.79 |  | inactive |
| COc1ccc(O)c(C=Nc2cc(C)on2)c1 | -5.94 |  | inactive |
| COc1ccc(C[C@H](N)C(=O)N[C@@H]2[C@H](O)[C@H](n3cnc4c(N(C)C)ncnc43)O[C@@H]2CO)cc1 | -1.32 |  | inactive |
| CC(C)CO/N=C1/C[C@@H](O)[C@@H](O)[C@@H]2[C@@H]3C(=O)N(C[C@@H]4CCCO4)C(=O)[C@H]3CC[C@@H]12 | 4.27 | -4.09% [at 11.4 µM] (inactive) |  |
| Cc1ccc(S(=O)(=O)N2CCCC2CO)cc1 (stereo not drawn) | -3.4 | -5.75% [at 11.4 µM] (inactive) |  |
| CC(C)CCn1c(CN(C)Cc2ccccc2)nc2c1c(=O)n(C)c(=O)n2C | 3.87 |  | inactive |
| COc1ccc(S(=O)(=O)Nc2ccc(S(=O)(=O)N3CCCCC3)cc2)cc1OC | -4.42 |  | inactive |
| Cc1cccc2c1N(CC(=O)OC(C)C)C(=O)C2=O | -9.41 | -2.45% [at 11.4 µM] (inactive) |  |
| COC(=O)C1(C)C=CC2(CCCCC2)N1C(C)=O (stereo not drawn) | 19.4 |  | inactive |
| COC(=O)[C@@]1(Cc2ccc(F)cc2)[C@@H]2[C@@H](CC(=O)[C@H]2CC(=O)C(=O)N2CCCC2)CN1C(=O)c1ccccc1 | 18.8 |  | inactive |

| Structure (SMILES) | activation [1] [%] | activation [2] | Potency [2] |
| --- | --- | --- | --- |
| O=C(COC(=O)CCC(=O)c1cccs1)NCc1ccco1 | 10.5 |  | inactive |
| CN1CCc2nc(-c3ccccc3)c(-c3ccccc3)cc2C1 | 0.173 | 2% [at 11.4 µM] (inactive) |  |
| CC(C)(C)c1ccc(C(=O)NCCC(=O)NCc2ccco2)cc1 | -0.34 |  | inactive |
| O=C(O)COc1nsnc1N1CCOCC1 | -10.1 |  | inactive |
| Nc1nonc1C(=O)NCCc1ccccc1 | -2.18 |  | inactive |
| CCc1cc(=O)oc2cc(OCC(=O)N3CCCc4ccccc43)ccc12 | -4.75 |  | 25.1 µM (active) |
| O=C(Nc1ncccn1)c1cccs1 | 2.1 |  | inactive |
| CNC(=O)C1(C)C=CC2(CCCCC2)N1C(C)=O (stereo not drawn) | 9.38 |  | inactive |
| Oc1ccc(Cl)cc1/C=N/c1nc2ccccc2[nH]1 | 6.32 | 0.206% [at 11.4 µM] (inactive) |  |
| Cc1cc(NS(=O)(=O)c2ccccc2)no1 | 1.38 |  | inactive |
| CN(C)C(=O)c1ccc(-c2cncnc2Nc2ccccc2)cc1 | -2.37 |  | inactive |
| COc1cc(Cl)c(S(=O)(=O)n2cnc(C)c2)cc1Cl | 12.1 | 13.5% [at 11.4 µM] (inactive) |  |
| OC(CCl)CCl | 12.9 |  | inactive |
| CO/N=C\[C@@H](C)[C@H](OCc1ccccc1)C(C)C | -0.643 | 16.8% [at 11.4 µM] (inactive) |  |
| Cc1noc(C)c1-c1nc(Nc2ccccc2)c2ccccc2n1 | -3.31 |  | inactive |
| Cc1cc2nc3c(=O)[nH]c(=O)nc-3n(C[C@H](O)[C@H](O)[C@H](O)CO)c2cc1C | 35.7 |  | inactive |
| C#CCCCCCCCCCCCCCCCC(=O)O | 7.8 |  | inactive |
| COc1ccc(COC(=O)N/N=C2/C[C@@H](O)[C@@H](O)[C@@H]3[C@@H]4C(=O)N([C@@H](C)c5ccccc5)C(=O)[C@H]4CC[C@@H]23)cc1 | -0.62 | 0.427% [at 11.4 µM] (inactive) |  |
| C=CCOC(=O)C(C(C)=O)C(NC(=O)OC)c1ccccc1 (stereo not drawn) | 4.24 | -0.17% [at 11.4 µM] (inactive) |  |
